Many of the other results were omitted from the sample, so hits are more common in it than they were.
CHX counter: affects cycloheximide protein synthesis inhibition readout, counter-screen | AID 2314 | cell reporter, cycloheximide protein synthesis inhibition counterscreen | max response, % | 300,000 compounds, 12% hits; in the data active = max response mostly above about 13%, no sharp cut-off; inactive = mostly below about 14%; also: read at 38.3 µM for the half of the compounds with a filed dose
AmpC inh no detg: inhibitors of E. coli AmpC beta-lactamase without detergent; P00811; AmpC nitrocefin hydrolysis, absorbance 480 nm, 0.0001% Triton; Potency, µM (doses to about 57.1 µM), hits mostly inhibitors; 330,000 compounds, 0.52% hits; AID 485341; also: nearly all actives have a fitted effect of over 20% in size
Target sequence (P00811 whole entry, looked up): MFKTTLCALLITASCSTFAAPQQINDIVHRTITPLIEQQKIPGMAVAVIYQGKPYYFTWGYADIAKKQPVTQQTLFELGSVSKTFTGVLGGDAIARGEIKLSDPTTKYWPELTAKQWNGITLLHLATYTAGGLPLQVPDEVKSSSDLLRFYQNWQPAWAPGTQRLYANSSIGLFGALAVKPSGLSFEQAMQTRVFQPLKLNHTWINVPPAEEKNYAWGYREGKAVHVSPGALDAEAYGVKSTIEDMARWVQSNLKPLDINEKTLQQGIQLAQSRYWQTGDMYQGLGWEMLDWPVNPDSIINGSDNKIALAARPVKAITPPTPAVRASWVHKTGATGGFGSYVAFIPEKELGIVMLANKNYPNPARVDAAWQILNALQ
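AmpC (5.3 nM in the dispensed reagent) in 20 mM phosphate pH 7.0 with 0.01% (detergent screen) or 0.0001% Triton X-100 was preincubated with compounds for 15 min at room temperature. Nitrocefin was then added from an 800 uM solution, and hydrolysis was followed at 480 nm.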
AmpC inh detg: blocks E. coli AmpC beta-lactamase in detergent assay; Potency, µM (titrated, usually from 114 µM), most hits filed as inhibitors; AmpC hydrolysis of nitrocefin, absorbance 480 nm, 0.01% Triton; 370,000 compounds, 0.041% hits; P00811; also: nearly all actives have a fitted effect of over 25% in size
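AmpC (5.3 nM in the dispensed reagent) in 20 mM phosphate pH 7.0 with 0.01% (detergent screen) or 0.0001% Triton X-100 was preincubated with compounds for 15 min at room temperature. Nitrocefin was then added from an 800 uM solution, and hydrolysis was followed at 480 nm.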
Shiga toxin inh: Shiga toxin inhibition | Vero cells, Shiga toxin protein synthesis inhibition reporter | inhibition, % at 38.7 µM | 290,000 compounds, 9.2% hits; in the data active = inhibition mostly above about 28%, no sharp cut-off; inactive = mostly below about 43%
NS1 inh: influenza NS1 inhibition; AID 2326; 270,000 compounds, 0.4% hits; Potency, µM (top dose mostly 46.1 µM); calls by dose curve; also: actives are rising curves; nearly all actives have a fitted effect of over 50% in size
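Growth recovery, yeast-based: influenza A NS1 expressed in S. cerevisiae causes slow growth, and suppressors are detected by OD600. The parent strain without NS1 is used as positive control.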
Hits are given with their value; 0 = inactive; ? = inconclusive; - = not tested or not shown; + = active, no number; ! = a repeat was not active. Unless noted, calls follow the shape of the dose curve; as a rule, active = well fitted curve in the direction sought with a large enough effect; inconclusive = small, poorly fitted or top-dose-only effect, or another doubt; inactive = no such curve, though single readings can be large; an effect the other way counts as inactive or inconclusive.

SMILES	CHX counter	AmpC inh no detg	AmpC inh detg	Shiga toxin inh	NS1 inh
CN(C1CCCCC1)S(=O)(=O)c1ccc2c(c1)c(=O)c(C(=O)N1CCN(c3ccccc3)CC1)cn2C	-	-	0	-	-
COc1ccccc1CNC(=O)[C@@H](NC(=O)C1CCN(C(=O)[C@@H]2CCCN2)CC1)C(C)C	0	0	?	0	0
COc1cc(/C=C(\C#N)c2nc3ccc(C)cc3[nH]2)ccc1OC(C)C	-	-	0	-	-
COc1ccccc1CNC(=O)c1ccc2c(c1)nc(C)n2-c1ccccc1OC	-	-	0	-	-
CCN(CC)CCCNC(=O)C1CCN(C(=O)c2oc3cc4sc(N(C)C)nc4cc3c2C)CC1	19.0	0	?	0	0
COc1cc(C2CC(=O)N(Cc3ccc(F)cc3)c3ccccc3S2)cc(OC)c1OC (stereo unspecified)	-	-	0	-	-
O=C(CCSc1ccccn1)Nc1ccc(Br)cc1	49	0	0	101	0
O=C(N/N=C/C(Br)=C/c1ccccc1)c1n[nH]c2c1CCC2	41.5	0	0	145.4	0
Cc1cc2oc(=O)cc(-c3ccccc3)c2c(C)c1-c1sccc1C=O	0	-	-	0	-
O=C(N/N=C/c1ccc2c(c1)OCO2)c1ccc(NC(=O)c2ccccc2Cl)cc1	0	0	0	0	0
O=c1oc2ccccc2n1CSc1nc2ccccc2s1	41.4	0	0	95.8	0
CC(C)[C@H](NC(=O)[C@@H]1Cc2ccccc2CN1C(=O)OC(C)(C)C)C(=O)NCC1CCC(C(=O)O)CC1 (stereo partly specified)	0	0	0	0	0
CN1CCN(S(=O)(=O)c2ccc(N(C)Cc3ccc(C(F)(F)F)cc3)c([N+](=O)[O-])c2)CC1	-	0	0	-	-
Cc1ccc(C)c(Cn2c(=O)n(Cc3ccc4c(c3)OCO4)c(=O)c3oc4ccccc4c32)c1	-	-	0	-	-
O=C(NCc1ccc(F)cc1)c1cnn2ccccc12	30	0	0	0	0
CCOC(=O)c1csc(NC(C)=O)n1	28	0	0	0	-
N/C(=N\OC(=O)CCc1ccccc1)c1cccc(Br)c1	0	0	0	0	0
Cc1ccc(NC(=O)C2(c3ccccc3)CC2(Cl)Cl)cc1C (stereo unspecified)	66	0	0	128	0
Cc1ccc(S(=O)(=O)NCC(=O)NCC(=O)OCc2c(F)cccc2Cl)cc1	13	0	0	0	0
Cc1nc(N)ncc1-c1ccc2c(c1)OCO2	0	0	0	0	0
O=C(OCC(=O)c1c[nH]c2ccccc12)c1ccco1	68.1	0	0	88.4	0
CS(=O)(=O)N(CC(=O)NC1CCCC1)c1ccc(Oc2ccccc2)cc1	0	0	0	0	0
COc1ccc(OCc2nnc(SCC(=O)N3C(C)CCCC3C)o2)cc1 (stereo unspecified)	0	0	0	0	0
Cc1cccc(CNC(=O)C2CCN(c3nc4ccc(Cl)cc4[nH]3)CC2)c1	-	-	0	-	-
CC(C)CCOc1ccc(C2=NNC(=O)CC2)cc1	26	0	0	43	0
SMILES	CHX counter	AmpC inh no detg	AmpC inh detg	Shiga toxin inh	NS1 inh
CCn1cc(C(=O)N[C@@H](C)C(=O)NCCCn2ccnc2)c(=O)c2cc3c(cc21)OCO3	0	0	0	0	0
CCOc1ccc(CCNC(=O)c2cc3c(s2)CS(=O)(=O)C3)cc1OCC	0	0	0	0	0
Cc1ccc2oc(=O)c3cc(C(=O)Nc4ccccc4C(N)=O)sc3c2c1	-	-	0	-	-
Cc1cc(O)c(C(=O)/C=C/c2ccc(Cl)cc2)c(=O)o1	32	25µM	0	50	0
Cc1oc2ncn(C)c(=O)c2c1C(=O)NCc1ccccc1	-	-	0	-	-
CC(NC(=O)CCn1c(=O)c2cccn2c2ccc(F)cc21)c1ccccc1 (stereo unspecified)	-	-	0	-	-
O=C(NCC(c1cccnc1)N1CCc2ccccc2C1)C(=O)Nc1ccc(F)cc1F (stereo unspecified)	-	-	0	-	-
NS(=O)(=O)c1ccc(NC(=O)c2csnn2)cc1	-	-	0	-	-
O=C(CNC(=O)c1ccccc1F)NCCOc1ccccc1Cl	15	0	?	+	0
O=c1c2c3c(sc2ncn1/N=C/c1cccnc1)CCCC3	25.8	0	0	100.2	-
O=C1CC(NNC(=O)c2cccc(F)c2)C(=O)N1 (stereo unspecified)	10.8	0	0	0	0
COc1ccc(OCC(=O)NNc2nc3ccccc3s2)cc1	44	10µM	0	77	0
O[C@@H]1CO[C@H]2C1OC[C@@H]2O (stereo partly specified)	0	-	-	0	-
CCCN(CCC)C(=O)c1cc2c(=O)n3cccc(C)c3nc2s1	0	0	0	0	0
CC1CCN(C(=O)CSc2nc3ccccc3nc2Cc2ccccc2)CC1	-	-	0	-	-
CCOC(=O)c1ccc(NC(=O)C(CC)CC)cc1	30	0	?	71	0
CC(NC(=O)NC(=O)c1ccc(Cl)cc1Cl)C1CC1 (stereo unspecified)	39	0	0	167	-
CC1Cc2ccccc2N1C(=O)CSc1nnc(-c2cccc(Cl)c2)o1 (stereo unspecified)	-	-	0	-	-
CCC(C(=O)NC1CCCCC1)n1c(SCc2ccccc2F)nc2ccncc21 (stereo unspecified)	17!	0	0	0	0
CCNC(=O)COc1ccc(CC)cc1	25	0	0	46	0
O=C(O)c1c2c(nc3ccc(S(=O)(=O)N4CCC(C(=O)NC5CCCC5)CC4)cc13)CCCCC2	0	25µM	0	0	0
COc1ccc(C2CC(=O)c3c([nH]c(C(=O)OC4CCCCCC4)c3C)C2)cc1 (stereo unspecified)	-	-	0	-	-
C(=N\Nc1nc(-c2ccccc2)cs1)/c1cccs1	68	0	0	105	?
COc1ccc2nc(NC(=O)Cc3cccs3)sc2c1	51	0	0	152	0
COc1ccc(-c2cn3cc(C)ccc3n2)cc1F	15.6	0	0	0	0
SMILES	CHX counter	AmpC inh no detg	AmpC inh detg	Shiga toxin inh	NS1 inh
COc1ccc(C(=O)Nc2nnc(SCC(=O)NC3CC3)s2)cc1	39	0	0	51	0
COc1ccc(N2CCN(C(CNC(=O)C(=O)NCCc3ccccc3)c3cccnc3)CC2)cc1 (stereo unspecified)	-	-	0	-	-
CCN(CC)C(=O)COc1ccc2c(-c3ccccc3)cc(=O)oc2c1	0	0	0	0	0
CC(C)N1CCc2c(sc(NC(=O)c3ccco3)c2C(N)=O)C1	21	0	0	0	0
CCOc1ccc(N(C(=O)c2ccccc2F)S(=O)(=O)c2ccc3c(c2)n(C)c(=O)n3C)cc1	-	-	0	-	-
COc1cc(NC(=O)CSc2ccc(-c3sc(C)nc3C)nn2)cc(OC)c1	-	-	0	-	-
CCCn1nnc(NC(=O)c2cc3ccccc3o2)n1	43	0	0	74	0
CC(C)c1ccc(NC(=S)N2CCCC2)cc1	60.7	0	?	156.2	0
O=C(COC(=O)CSc1ccc(Cl)cc1)NCCc1ccccc1	-	0	0	-	-
Cc1csc(NC(=O)Nc2cccc(Cl)c2)n1	30	0	?	86	0
CN1CCN(CCCNN)CC1	-	-	-	-	0
COc1ccc(C(=O)NCC(c2cccnc2)N2CCc3ccccc3C2)cc1 (stereo unspecified)	-	-	0	-	-
C/C(=N/NC(=O)c1ccc(O)cc1)c1cccc([N+](=O)[O-])c1	31	0	0	59	0
